# According to PubChem BioAssay AID2314 (National Center for Advancing Translational Sciences (NCATS), 2010):
# Values joined by “and” are separate entries in the source; they are usually repeats but may differ in a detail not shown here. Equal entries are not always repeated. Out of some 300,000 compounds screened, about 37,000 (12%) were called active. Rule as the data show it: active = max response mostly above about 13% (no sharp cut-off); inactive = mostly below about 14%. The entries come from a sample that favours actives as a whole.
# Assay: Cycloheximide Counterscreen for Small Molecule Inhibitors of Shiga Toxin; also: read at 38.3 µM for the half of the compounds with a filed dose; 0% is about no effect
# Conditions: cell reporter, cycloheximide protein synthesis inhibition counterscreen; hits give high values
row,SMILES,max response
1,Cc1ccc(SCC(=O)NNC(=O)c2ccc(S(C)(=O)=O)cc2)cc1,5.01% (inactive)
2,O=C(NCCCN1CCOCC1)C1CCCN(S(=O)(=O)N2CCCCC2)C1 (stereo not drawn),7.19% (inactive)
3,COCCCn1c(Cc2csc(Nc3cccc(Cl)c3)n2)nnc1SCC(=O)OC1CCCCC1,1.16% (inactive)
4,O=Cc1cn(-c2ccccc2)nc1-c1ccccn1,3.16% (inactive)
5,Cc1ccc(CNC(=O)CCN2C(=O)[C@@H]3Cc4ccccc4CN3C2=O)cc1,4.73% (inactive)
6,CCc1c(C)nc2cc(-c3cccs3)[nH]n2c1=O,29.6% (active)
7,Cc1onc(C(=O)Nc2ccc3c(c2)OCO3)c1[N+](=O)[O-],30.6% (active)
8,COc1cccc(CNC(=O)CCCC(=O)Nc2cccc([N+](=O)[O-])c2)c1,-3.22% (inactive)
9,COc1cc(OC)c(C(=O)Nc2ccc(N(C)C)cc2)cc1OC,40.8% (active)
10,Brc1ccc(-c2csc(N/N=C/c3ccc4c(c3)OCO4)n2)cc1,17.6% (inactive)
11,O=C(c1cccs1)N1CCCC(c2nc(-c3ccc(F)cc3)no2)C1 (stereo not drawn),26.6% (active)
12,Cc1ccc2[nH]c(=O)c(CN(C)S(=O)(=O)c3cccc4nonc34)cc2c1,-10.5% (inactive)
13,CCS(=O)(=O)N1Cc2ccccc2CC1C(=O)Nc1nc2ccc(F)cc2s1 (stereo not drawn),77.8% (active)
14,CCN(CC)CCCNC(=O)COc1ccc2oc3c(c2c1)CCCC3,-5.99% (inactive)
15,O=C(NNS(=O)(=O)c1ccc(F)cc1)c1ccc([N+](=O)[O-])cc1Cl,-3.45% (inactive)
16,CN(CC(=O)Nc1ccccc1[N+](=O)[O-])Cc1ccc(Br)cc1,7.65% (inactive)
17,N#C/C(=C1/CCCN1)c1ccccn1,-2.58% (inactive)
18,O=C(CC12CC3CC(CC(C3)C1)C2)Nc1ccc2c(c1)COC2=O,-2.75% (inactive)
19,COc1ccc(C(CC(=O)N2CCN(c3ccccc3)CC2)c2c(O)cc(OC)cc2OC)cc1 (stereo not drawn),-2.39% (inactive) and 0.819% (inactive)
20,Cc1cc(Cl)c2oc(C(=O)N3CCC(O)(c4ccccc4)CC3)c(C)c2c1,4.04% (inactive)
21,CC[C@@H]1Cc2cc(O)ccc2C2=C1c1ccc(O)cc1C[C@H]2CC,-6.86% (inactive)
22,CC(C)[C@H](NC(=O)OCc1ccccc1)C(=O)OCc1ccccc1,-4.84% (inactive)
23,Cc1occc1C(=O)Nc1nnc(-c2ccncc2)s1,15.8% (inactive)
24,Cc1cc(-n2cnc(-c3cn(C)nc3C)n2)no1,21.3% (active)
25,O=C(Cc1ccccc1)Nc1c(C(=O)N2CCCCCC2)cnn1-c1ccccc1,-1.98% (inactive)

row,SMILES,max response
1,CCC(C)NC(=O)c1ccc(N2CCC3(CC2)OCCO3)c([N+](=O)[O-])c1 (stereo not drawn),20% (active)
2,O=C(O)CN1c2cccc3cccc(c23)S1(=O)=O,8.16% (inactive)
3,COc1ccc(/C=C(/CC(=O)Nc2ccc(C)cc2)c2nc3ccccc3s2)cc1,21.2% (active)
4,Cc1ccc(-c2csc(NC(=O)Cc3cccs3)n2)cc1C,12.4% (inactive)
5,CCOc1ccc(CN2CCN(Cc3c[nH]c4ccccc34)CC2)cc1,-0.16% (inactive)
6,Cc1ccccc1C(=O)Nc1ccccc1NC(=O)c1ccccc1C,-4.55% (inactive)
7,Cc1nc2ccc(NC(=O)N3CCC(c4ccccc4)C3)cc2nc1C (stereo not drawn),-1.48% (inactive)
8,C=CCn1c(=NC(=O)c2ccc(S(=O)(=O)N3CCCC3)cc2)sc2cc(NC(C)=O)ccc21,-4.67% (inactive)
9,COc1cc(/C=C2/C(=O)ON=C2C)ccc1OCc1ccccc1F,76% (active)
10,Cc1cccc2nc(CNc3ccc(F)cc3)cn12,33.7% (active)
11,CN(CCO)S(=O)(=O)c1ccc2c(c1)C(=O)c1cc(S(=O)(=O)N(C)CCO)ccc1-2,-1.96% (inactive)
12,CC(=O)Cc1nsc(NC(=O)c2ccc(Cl)cc2Cl)n1,27.8% (inactive)
13,Cc1ccccc1NC(=O)NNC(=O)OC(C)(C)C,-3.59% (inactive)
14,CCOC(=O)N1CCN(Cc2nc3cc(NC(=O)CC)ccc3n2CC)CC1,-2.89% (inactive)
15,Nc1c(C(=O)c2cccs2)sc2nsc(SCCN3CCCCC3)c12,24.4% (active)
16,Cc1nnc(SCC(=O)Nc2ccc(S(=O)(=O)Nc3ccc(Cl)nn3)cc2)s1,-1.1% (inactive)
17,COC(=O)c1ccc2c(=O)n(CCN3CCOCC3)c(SCC(=O)Nc3cccc(OC)c3)nc2c1,-1.03% (inactive)
18,COc1cccc(S(=O)(=O)NCc2ccc(C(=O)NCc3ccccn3)cc2)c1,1.45% (inactive)
19,CS(=O)(=O)N1CCN=C1SCc1ccc(F)cc1,-2.32% (inactive)
20,COC(=O)c1cc2c(N)c(C(=O)c3ccc(Cl)cc3)sc2nc1C(OC)OC,-3.14% (inactive)
21,Cc1csc(NC(=S)Nc2cccc(Cl)c2)n1,41.1% (active)
22,Cc1ccc2c(=O)cc(C(=O)NCCc3ccc(S(N)(=O)=O)cc3)oc2c1C,-2.03% (inactive)
23,O=c1c(-c2ccc(Cl)cc2)[n+]([O-])c2ccccc2n1OCc1nc2ccccc2[nH]1,24.8% (active)
24,CC(=O)c1sc(NC(=O)c2cccc3ccccc23)nc1C,35.9% (active)
25,CC(C)[C@H](NC(=O)N1CCn2c1nc1ccccc12)C(=O)NCc1ccc2c(c1)OCO2,7.58% (inactive)

row,SMILES,max response
1,O=C(Cc1ccccc1Cl)N1CCOCC1,-3.01% (inactive)
2,N#CC(=C1SC=CS1)c1nc(-c2ccccc2)cs1,58.5% (active)
3,COC(=O)c1cc(NC(=O)c2nn(C)c(=O)c3ccccc23)cc(C(=O)OC)c1,-2.61% (inactive)
4,CCOC(=O)CSc1nc(C)c(Oc2ccc(Cl)cc2Cl)c(=O)[nH]1,-0.833% (inactive)
5,COC(=O)c1ccc(-c2noc(CN(Cc3ccccn3)CC3CCCO3)n2)cc1 (stereo not drawn),-2.22% (inactive)
6,CCCCCOc1ccc(/C=C/C(=O)NCCc2nc3ccccc3[nH]2)cc1OC,1.2% (inactive)
7,CCOc1ccc(C(=O)Nc2cc(OC)ccc2OC)cc1,-3.82% (inactive)
8,Cc1ccc(NC(=O)CCN2C(=O)c3ccccc3C2=O)cc1C,-2.39% (inactive)
9,O=C(O)c1cccc(N=NN2CCCCCC2)c1,69.7% (active)
10,COC(=O)c1sccc1NS(=O)(=O)c1ccc(F)cc1F,-6.38% (inactive)
11,C=CCn1c(SCc2ccc(Cl)c(Cl)c2)nnc1C(CO)NC(=O)c1ccc(OC)cc1 (stereo not drawn),3.34% (inactive)
12,O=C(CCc1ccccc1)NNc1ccc(F)cc1,-0.637% (inactive)
13,COc1ccc(N2CCN(S(=O)(=O)c3cc(Br)cnc3N)CC2)cc1,-1.92% (inactive)
14,COc1cccc(C(=O)NNC(=O)/C=C/c2ccccc2)c1,0.531% (inactive)
15,c1ccc(-n2ncc3c(N4CCCC4)ncnc32)cc1,8.89% (inactive)
16,O=C1c2ccccc2C(=O)N1CCCc1nc(-c2ccccc2)no1,4.56% (inactive)
17,Cc1ccc(-c2noc(CN3CCN(Cc4ccccc4)CC3)n2)cc1,9.63% (inactive)
18,O=C(c1c(F)cccc1F)N1CCN(S(=O)(=O)c2ccc3c(c2)OCCO3)CC1,13.2% (inactive)
19,Cc1cccc(N(C)C(=O)c2cc(S(=O)(=O)N3CCCCC3)c[nH]2)c1,-1.63% (inactive)
20,O=C(Nc1cccc([N+](=O)[O-])c1)N1CCc2ccccc2C1,51.1% (active)
21,O=C(O)/C=C/c1ccc2c(c1)OCCO2,5.58% (inactive)
22,COc1ccc(/C=C2\SC(=O)N(CCC(=O)NC3CCS(=O)(=O)C3)C2=O)cc1 (stereo not drawn),27.8% (active)
23,Cc1cccc(-n2c(C)cc(/C=N\NC(=O)c3cccs3)c2C)c1,56.1% (active)
24,COC(=O)C1=C(N)Oc2cc(C)[nH]c(=O)c2C1c1ccc(Cl)cc1 (stereo not drawn),0.893% (inactive)
25,CC(=O)Oc1ccc(N(C(C)=O)S(=O)(=O)c2ccc3ccccc3c2)cc1Br,-1.7% (inactive)

row,SMILES,max response
1,O=C(COC(=O)c1n[nH]c2ccccc12)NCc1ccccc1,7.3% (inactive)
2,Cc1cccnc1NC(=O)c1cccc(S(=O)(=O)N2CCN(c3ccc(F)cc3)CC2)c1,-1.47% (inactive)
3,CC(C)C[C@H]1CN=C(Nc2ccccc2)N1CC1CCCCC1,-4.32% (inactive)
4,O=C(NCc1ccccn1)c1cnc2sccn2c1=O,-2.63% (inactive)
5,CCn1c2ccccc2c2cc(NC(=O)CNC)ccc21,-0.552% (inactive)
6,CCN(C(=O)COc1ccc(C(=O)c2ccccc2)cc1)c1ccccc1,8.19% (inactive)
7,COC(=O)c1c(CCl)noc1C(=O)NC(C)C,-0.666% (inactive)
8,O=C(COc1ccc(S(=O)(=O)Nc2cccc(C(F)(F)F)c2)cc1)N1CCOCC1,-0.756% (inactive)
9,CCCCN(CC(=O)NC(C)(C)C)C(=O)C(=O)Nc1ccc2c(c1)OCCO2,5.6% (inactive)
10,O=C(NCC(=O)N1CCN(c2ncc(C(F)(F)F)cc2Cl)CC1)c1ccc(Br)o1,-1.14% (inactive)
11,COc1ccc(C(=O)Nc2ccccc2C(=O)N2CCN(c3ccccc3)CC2)cc1,11.6% (inactive)
12,COc1ccccc1C(=O)N1CCN=C1SCc1cccnc1,0.58% (inactive)
13,O=C(N/N=C/c1ccco1)c1csc2c1CCCC2,54.4% (active)
14,CCOC(=O)C1(CCOc2ccccc2)CCN(Cc2ccc(C#CCCO)cc2)CC1,-3.24% (inactive)
15,NC(=S)N/N=C/c1coc2cc(Cl)ccc2c1=O,-4.85% (inactive)
16,CSCCC(Nc1nc2ccccc2s1)C(=O)O (stereo not drawn),-2.31% (inactive)
17,CCC1CCCCN1C(=O)Nc1cccc(NC(=O)N2CCCCC2CC)c1 (stereo not drawn),4.95% (inactive)
18,Cn1cccc1/C=N/NC(=O)CNc1cccc2ccccc12,4.6% (inactive)
19,Cc1ccc(C(=O)O/N=C(\N)c2ccccn2)cc1Cl,13.6% (inactive)
20,Oc1cccc2ccc(/C=C/c3ccc(Br)s3)nc12,56.7% (active)
21,Cc1ccc(NS(=O)(=O)c2ccc(F)cc2)nc1,-3.76% (inactive)
22,C=CCn1c(=NC(=O)c2cccs2)sc2cc(NC(C)=O)ccc21,16.5% (active)
23,N#CC(=C1CCCC1)c1nc(-c2ccc(Cl)cc2)cs1,27.6% (inactive)
